For 13 compounds, growth results are on record in PubChem BioAssay (NCI).

The panel holds about 83,000 compounds, 20% with a hit somewhere; the sample as a whole holds those more often.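 The test compound was applied at a single concentration to cells in 96-well plates for 48 hours, and percent growth was recorded.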 Unmarked numbers belong to inactive results. Calls of active or inactive are those of the source. Rule for the calls: active = growth percent below 10; inactive = the rest.

Some test systems named below: DU-145 prostate; K-562 leukemia; MALME-3M melanoma; MDA-MB-231 breast; RXF 393 renal; SF-268 CNS; SF-295 CNS; SF-539 CNS; UACC-257 melanoma; M14 melanoma.
Holding throughout (test): NCI-60 one-dose screen, 48 h (100 = growth as untreated, 0 = no growth, -100 = all killed)
Conditions in all cases: 10 µM unless noted

As for `CC(C)(C)n1cc(-c2ccnc(NCCCNS(=O)(=O)c3ccc(C(F)(F)F)cc3)c2)c(-c2cccc(O)c2)n1`, the growth was 46.3% in the experiment with DU-145 prostate; 3% (active) in the experiment on K-562 leukemia; -18% (active) in the experiment on MALME-3M melanoma; 1.39% (active) in the experiment on MDA-MB-231 breast; -3.46% (active) with RXF 393 renal; 36.3% with SF-268 CNS. In addition, the growth in the experiment with SF-295 CNS is 1.72% (active); in the experiment with SF-539 CNS, 19.8%; in the experiment on UACC-257 melanoma, 17.2%; with M14 melanoma, 1.32% (active).
In the case of `CO[C@H]1NC(=O)N(S(=O)(=O)c2ccc(Cl)cc2)[C@@H]1OC`, the growth was 115% with DU-145 prostate; 93.2% in the experiment on K-562 leukemia; 101% in the experiment with MALME-3M melanoma; 108% in the experiment on MDA-MB-231 breast; 119% in the experiment on RXF 393 renal; 102% in the experiment on SF-268 CNS. Further, the growth was 92.1% with SF-295 CNS, 98.7% with SF-539 CNS, 106% with UACC-257 melanoma and 115% in the experiment with M14 melanoma.
Regarding `COc1cc(C2C3=C(COC3=O)Nc3cc4c(cc32)CCC4)cc2c1OCO2` (stereo not given), the growth was -0.3% (active) in the experiment on DU-145 prostate; 14.1% in the experiment with K-562 leukemia; 60% in the experiment with MALME-3M melanoma; 20.8% with MDA-MB-231 breast; 30.4% in the experiment on RXF 393 renal; 27.9% in the experiment with SF-268 CNS. Besides, the growth was 6.57% (active) with SF-295 CNS, 10.2% in the experiment with SF-539 CNS, 73.1% in the experiment on UACC-257 melanoma and 12% in the experiment with M14 melanoma.
Take `CCOC(=O)c1c(NS(=O)(=O)c2ccc(C)cc2)sc2c1CCC1(C2)OCCO1`: the growth in the experiment on DU-145 prostate was 114%; in the experiment on K-562 leukemia, 89.5%; with MALME-3M melanoma, 114%; with MDA-MB-231 breast it was 99.7%; in the experiment with RXF 393 renal, 103%; in the experiment on SF-268 CNS, 93.6%. The growth was 93.1% in the experiment with SF-295 CNS, 93.7% with SF-539 CNS, 96.2% with UACC-257 melanoma and 104% in the experiment with M14 melanoma.
Turning to `CCN(CC)CCOc1ccc(/C(=C(/C)c2ccccc2)c2ccc(OC(C)=O)cc2)cc1`, the growth in the experiment with DU-145 prostate is 105%; in the experiment on K-562 leukemia it was 87.2%; in the experiment with MALME-3M melanoma it was 99.1%; in the experiment on MDA-MB-231 breast, 108%; in the experiment with RXF 393 renal it was 100%; in the experiment with SF-268 CNS, 93.2%. In addition, the growth in the experiment with SF-295 CNS is 103%; in the experiment with SF-539 CNS, 101%; in the experiment with UACC-257 melanoma it was 120%; in the experiment with M14 melanoma, 98.3%.
For `C=C1C(=O)O[C@@H]2[C@@H]3O[C@@](C)(CC/C=C(\C)CCC[C@@H]2C)[C@H](O)C[C@@H]13`, the growth in the experiment on DU-145 prostate is 50.1%; in the experiment with K-562 leukemia, 18.6%; in the experiment with MALME-3M melanoma it was 55.2%; with MDA-MB-231 breast, 68.2%; with RXF 393 renal, 27%; in the experiment with SF-268 CNS, 67.9%. In addition, the growth in the experiment with SF-295 CNS was 81.8%; in the experiment with SF-539 CNS, 58.3%; in the experiment on UACC-257 melanoma, 67.9%; in the experiment with M14 melanoma, -1.2% (active).
Regarding `c1coc(CNc2ccnc(Nc3ccc(OCCN4CCCCC4)cc3)n2)c1`, the growth in the experiment on DU-145 prostate was 91.6%; in the experiment on K-562 leukemia, 27.6%; in the experiment with MALME-3M melanoma, 110%; with MDA-MB-231 breast, 82.6%; in the experiment with RXF 393 renal, 71.3%; in the experiment on SF-268 CNS, 90.4%. The growth in the experiment on SF-295 CNS was 95.1%; in the experiment on SF-539 CNS it was 76.4%; with UACC-257 melanoma, 87.3%; with M14 melanoma, 102%.
As for `COc1ccc(/C=C2\N=C(c3ccccc3)N(C(=O)c3ccccc3O)NC2=O)cc1`, the growth with DU-145 prostate is 110%; in the experiment on K-562 leukemia, 86.5%; in the experiment on MALME-3M melanoma, 89.9%; with MDA-MB-231 breast it was 84.6%; in the experiment with RXF 393 renal, 105%; in the experiment with SF-268 CNS, 108%. Further, the growth was 92.9% with SF-295 CNS, 95.3% in the experiment with SF-539 CNS, 110% with UACC-257 melanoma and 98.8% with M14 melanoma.
For `C=C1C(=O)O[C@H]2[C@H]1CC/C(Cn1cc(CNC(=O)Cc3cn(C(=O)c4ccc(Cl)cc4)c4ccc(OC)cc34)nn1)=C\CC[C@@]1(C)O[C@@H]21`, the growth is 31.9% in the experiment with DU-145 prostate; -22.6% (active) with K-562 leukemia; -76.1% (active) in the experiment with MALME-3M melanoma; -24.1% (active) with MDA-MB-231 breast; -61.3% (active) in the experiment with RXF 393 renal; 9.83% (active) with SF-268 CNS. For the same compound, the growth in the experiment on SF-295 CNS was 83.5%; in the experiment with SF-539 CNS it was -83.7% (active); in the experiment with UACC-257 melanoma it was 10.4%; in the experiment with M14 melanoma, -32.4% (active).
As to `Cc1ccc(C(=O)NCCCNc2nccc(-n3ccc4cccnc43)n2)cc1`, the growth with DU-145 prostate was 96.5%; in the experiment on K-562 leukemia, 92.1%; in the experiment on MALME-3M melanoma, 111%; in the experiment with MDA-MB-231 breast, 104%; in the experiment on RXF 393 renal, 102%; in the experiment with SF-268 CNS it was 94.7%. For the same compound, the growth is 96% in the experiment with SF-295 CNS, 99.2% with SF-539 CNS, 107% in the experiment with UACC-257 melanoma and 102% in the experiment with M14 melanoma.
In the case of `O=C(N/N=C/C=C\c1ccccc1)C(=O)N/N=C/C=C/c1ccccc1`, the growth in the experiment with DU-145 prostate is 112%; with K-562 leukemia, 113%; in the experiment with MALME-3M melanoma, 117%; with MDA-MB-231 breast, 111%; in the experiment on RXF 393 renal it was 127%; in the experiment with SF-268 CNS, 105%. Moreover, the growth in the experiment on SF-295 CNS is 104%; in the experiment with SF-539 CNS, 114%; with UACC-257 melanoma it was 106%; in the experiment on M14 melanoma, 107%.
In the case of `O=C1NC(=C(Cl)Cl)/C(=N/S(=O)(=O)N2CCC(C3(C(F)(F)F)N=N3)CC2)N1`, the growth with DU-145 prostate is 102%; in the experiment with K-562 leukemia, 8.72% (active); in the experiment on MALME-3M melanoma it was 100%; with MDA-MB-231 breast, 71.2%; in the experiment with RXF 393 renal, 79.5%; in the experiment with SF-268 CNS, 86%. The growth is 101% in the experiment with SF-295 CNS, 98.2% in the experiment on SF-539 CNS, 97.2% with UACC-257 melanoma and 98.9% with M14 melanoma.
For `CCNc1nc(S(=O)(=O)CC)nc2ccccc12`, the growth in the experiment on DU-145 prostate was 103%; in the experiment on K-562 leukemia, 85.2%; with MALME-3M melanoma it was 83.3%; in the experiment on MDA-MB-231 breast, 102%; with RXF 393 renal, 107%; in the experiment on SF-268 CNS, 92.3%. The growth was 105% in the experiment on SF-295 CNS, 88.3% in the experiment on SF-539 CNS, 85.5% in the experiment on UACC-257 melanoma and 96.8% with M14 melanoma.
